Bioassay records as filed in PubChem.
Rows were chosen to be rich in hits. Some 4.7% of all compounds tested hit in one or more screens of this group.
EBI2 block: EBI2 receptor antagonists, beta-arrestin recruitment, primary screen, cell-based, luminescence, 7a,25-OHC stimulation, uHTS; G-protein coupled receptor 183 (Homo sapiens), P32249; 7a,25-OHC stimulated; inhibition, % at 5 µM; 360,000 tested, 0.81% active; AID 651636, 2012; in the data active = inhibition above about 38%;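 note: enzyme fragment complementation signal reports receptor beta-arrestin coupling in cells; 0% = agonist plus DMSO wells and 100% = wells without agonist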
Target sequence (P32249 whole entry, looked up, the tested form may be a part): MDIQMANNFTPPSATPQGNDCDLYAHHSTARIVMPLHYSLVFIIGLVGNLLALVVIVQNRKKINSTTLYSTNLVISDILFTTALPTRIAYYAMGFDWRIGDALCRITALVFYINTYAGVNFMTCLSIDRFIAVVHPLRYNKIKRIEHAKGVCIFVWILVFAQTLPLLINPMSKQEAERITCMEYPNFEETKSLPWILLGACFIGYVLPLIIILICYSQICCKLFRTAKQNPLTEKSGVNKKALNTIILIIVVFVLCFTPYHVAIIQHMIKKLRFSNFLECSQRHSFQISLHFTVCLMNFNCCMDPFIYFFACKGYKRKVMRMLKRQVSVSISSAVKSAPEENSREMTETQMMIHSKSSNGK
SKKanGAS inh: S. pyogenes SKKanGAS growth inhibitors in kanamycin, primary screen, streptokinase expression inhibitor project, SKKanGAS strain, BacTiter-Glo luminescence; 6 h; inhibition, % at 7.5 µM; 300,000 tested, 1.3% active;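 active = mean replicate score, as percent of positive control median, at least 50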;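 note: strain carries kanamycin resistance gene driven by streptokinase promoter and grows in 40 µg/ml kanamycin; loss of luminescence reflects streptokinase promoter inhibition or plain growth inhibition; 0% = median of DMSO wells and 100% = positive control at its reference dose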
tim23-1 inh: growth inhibitors of tim23-1 mutant yeast, primary screen, luminescence, uHTS; S. cerevisiae tim23-1 growth, BacTiter-Glo luminescence, 24 h; 330,000 tested, 1.3% active; inhibition, % at 20 µM;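 active = growth inhibition of the mutant yeast at or above 50%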;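 note: temperature-sensitive mutant grown at 25 °C; plate controls were DMSO-treated mutant yeast for no effect and medium wells lacking yeast for full effect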
PfHsp90 set2: growth inhibition of PfHsp90-expressing yeast, primary screen, antimalarial PfHsp90 inhibitor project, S. cerevisiae, BacTiter-Glo luminescence, single point, set 2; 310,000 tested, 0.32% active; BacTiter-Glo ATP, 48 h; yeast lacking PDR1 and PDR3 efflux regulators; inhibition, % at 9.4 µM;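 active = every replicate shows inhibition above about 80%, whatever the replicate mean, limit read from the data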;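 note: 0% = DMSO neutral controls and 100% = 20 µM radicicol positive controls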
TIM10 inh: growth inhibitors of isogenic TIM10 control yeast, primary screen, counter-screen for tim10-1 yeast inhibitor project, luminescence, uHTS. S. cerevisiae TIM10 strain growth, BacTiter-Glo luminescence, 24 h. inhibition, % at 10 µM. 330,000 tested, 1.4% active. AID 463195, 2010;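 active = inhibition of 40% or more at the single tested concentration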;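 note: wild-type TIM10 isogenic control strain grown at permissive 25 °C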
tim10-1 inh: growth inhibitors of tim10-1 mutant yeast, primary screen, luminescence, uHTS. S. cerevisiae tim10-1 ts strain growth, BacTiter-Glo, 24 h. inhibition, % at 20 µM. 330,000 tested, 2.2% active. AID 463190, 2010;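 active = inhibition of at least 40%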;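 note: mutant grown at 25 °C; 0% = DMSO wells with yeast and 100% = wells holding no yeast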
tim23-1 conf: tim23-1 mutant yeast growth inhibitors, confirmation, luminescence, single concentration; shares compounds with tim23-1 inh; S. cerevisiae tim23-1 growth, BacTiter-Glo luminescence, 24 h; inhibition, % at 20 µM; 4,400 tested, 83% active; AID 463218, 2010;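 active = inhibition above about 39% in either of two replicate wells at 20 µM, limit read from the data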;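 note: temperature-sensitive tim23-1 mutant grown at 25 °C; 0% = DMSO wells with yeast and 100% = medium wells without yeast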
Active calls of the source: *; / = no result shown.

SMILES	EBI2 block	SKKanGAS inh	tim23-1 inh	PfHsp90 set2	TIM10 inh	tim10-1 inh	tim23-1 conf
CC(=O)N(Cc1ccc(F)cc1)c1cccc(C)c1C	2.9	8.9	4.5	23.3	15.3	14.8	/
Clc1ccc2nc(-c3ccccc3)cn2c1	6.4	4.6	52.2*	-0.1	6.2	-9.9	23.9
O=C(NNC(=O)c1ccccc1-n1cccc1)c1cncc(Br)c1	-0.9	/	-2.9	-8.4	-1.2	-8.6	/
CC(=O)NC(c1ccc2ccccc2c1)c1ccc2cccnc2c1O (stereo not drawn)	2.7	89.2*	55.3*	108.2*	-28.1	17.7	70.8*
Cc1cccc(OCC(=O)N2CCC3(CC2)CC(=O)c2ccccc2O3)c1	30.8	-4.8	11.7	-18.0	16.9	8.7	/
COc1cc(/C=C/c2ccc3cccc(O)c3n2)ccc1O	8.5	87.7*	52.0*	-16.8	35.6	33.3	66.2*
CCCCSc1nnc(CSc2nc3nc(C)cc(C)n3n2)o1	-8.8	1.9	2.4	2.6	-4.9	11.0	/
CCOc1ccc2ccccc2c1/C=N/NC(=O)CNC(=O)Cc1ccccc1	1.3	-0.4	-11.0	11.0	-4.4	3.2	/
N/C(=N\OC(=O)c1ccccc1)c1ccncc1	-6.8	-3.5	4.0	2.3	4.4	-8.1	/
CC1(C)OC(=O)C(=Cc2ccc[nH]2)C(=O)O1	-3.8	-2.0	75.8*	11.5	4.7	11.5	53.2*
COc1ccc(NS(=O)(=O)c2ccc(C)c(NC(=O)CN3C(=O)NC4(CCCC4)C3=O)c2)cc1	0.3	/	-14.8	7.4	-5.4	-9.6	/
C[n+]1cccc(C(=O)NNC(=O)C23CC4CC(CC(C4)C2)C3)c1	4.2	0.1	11.5	11.8	-2.0	1.7	/
Cc1ccn2cc(-c3ccc(NC(=O)c4ccco4)cc3)nc2c1	7.9	-5.9	56.0*	16.0	31.6	-37.5	47.5*
Cc1noc(C)c1N=Nc1ccc(Br)cc1C(=O)O	0.6	-7.7	-2.4	14.1	2.8	-17.2	/
CCCC(c1nnnn1Cc1cccs1)N1CCN(C)CC1 (stereo not drawn)	-12.2	1.0	14.8	11.8	3.8	14.6	/
OC[C@@H]1[C@@H](c2ccc(Cl)cc2)C(c2ccccc2)=NN1c1ccccc1	26.2	/	52.7*	-51.8	6.5	17.5	34.5
CCOc1ccc(OCCSc2nc3ccccc3[nH]2)cc1	9.7	-11.0	60.1*	-17.5	26.4	15.7	31.9
C#CCOC(=O)c1ccccc1C(=O)n1nnc2ccccc21	0.2	5.9	48.6	-6.7	31.5	38.9	/
CCCC(=O)NC(c1ccc(Cl)cc1)c1ccc2cccnc2c1O (stereo not drawn)	7.0	57.5*	60.0*	115.3*	-22.7	-4.1	59.5*
Cc1cccc(C(=O)OCC(=O)NC23CC4CC(CC(C4)C2)C3)c1O	2.5	/	56.1*	-0.2	37.7	13.8	55.8*
CC(C)[C@H](NC(=O)OC(C)(C)C)c1cc(C(=O)N[C@@H](C)c2ccccc2)c(N)s1	2.1	/	/	/	/	/	/
Cc1ccc(-c2nc3c(c(=O)c4ccccc4n3C)c(=O)n2Cc2ccco2)cc1	-2.7	28.2	53.0*	6.2	29.6	5.6	45.8*
S=c1[nH]nc(C2CCCCC2)n1/N=C/c1ccc(Cl)cc1	21.2	4.6	63.2*	0.5	39.7	35.3	30.0
Cc1nc(SCc2nc3ccc(C(=O)c4ccccc4)cc3[nH]2)c2oc3ccccc3c2n1	9.7	/	7.4	-7.2	-7.0	-0.5	/
CCCN1C(=O)C(Cc2nc3ccccc3c(=O)n2-c2ccccc2)c2ccccc21 (stereo not drawn)	10.6	2.9	51.4*	6.5	12.6	14.8	48.6*
SMILES	EBI2 block	SKKanGAS inh	tim23-1 inh	PfHsp90 set2	TIM10 inh	tim10-1 inh	tim23-1 conf
O=C(NC1CCCCC1)c1c(O)nc2sccn2c1=O	-4.6	-1.3	67.2*	/	4.7	14.7	47.4*
O=c1oc(-c2ccccc2F)nc2c1cnn2-c1ccccc1	19.6	-10.0	55.8*	-12.2	39.3	32.9	54.0*
O=C(N/N=C/C(Cl)=C/c1ccccc1)c1ccco1	-10.1	-3.3	63.7*	13.9	-22.1	-49.2	7.3
Cc1cccc(-c2n[nH]c(=S)n2/N=C/c2cccs2)c1	9.1	5.2	50.6*	/	32.7	10.1	43.1*
N=c1n(CCO)c2ccccc2n1CCOc1ccccc1	0.4	3.0	65.4*	10.9	3.3	-2.5	2.1
O=[N+]([O-])c1ccc(N=Nc2c(O)[nH]c3ccc(F)cc23)cc1	17.2	14.1	50.0*	-22.2	2.8	35.1	13.1
Cc1nc(N)ncc1C(=O)Nc1ccccc1	-6.9	1.1	-7.8	1.0	12.0	6.8	/
CN(C(=O)COC(=O)c1ccc2c(=O)n3c(nc2c1)CCC3)c1ccccc1	-0.9	-9.2	21.8	14.5	5.0	3.6	/
CCS(=O)(=O)c1ccc(N=Nc2ccc(O)c3ncccc23)c(OC)c1	-1.3	19.5	32.2	58.9	4.5	39.2	/
C=CCn1c(=O)[nH]c2cc(C(=O)N3CC=C(c4ccccc4)CC3)ccc2c1=O	0.9	-12.4	-17.3	14.2	-4.9	-0.3	/
CCn1cc(C(=O)NN)c(=O)c2cc(F)c(N3CCCCC3)cc21	3.6	0.8	50.7*	14.3	7.8	16.0	20.4
CCCc1nnc(NC(=O)CCC(=O)NC2CCCCCC2)s1	-9.9	-3.8	-1.6	16.0	-1.8	0.6	/
CCOc1ccc(NC(=O)CN(C)S(=O)(=O)c2cccc3cccnc23)cc1	-4.2	0.4	10.9	24.1	-4.2	3.6	/
CC1=CC(C)(C)N2C(=O)C(=Nc3ccc(O)cc3)c3cccc1c32	-32.9	7.0	40.3	1.8	4.1	7.7	/
COc1ccc(C)cc1NC(=O)COC(=O)C1CCN(C(=O)c2ccc(Cl)cc2)CC1	16.6	-4.0	6.8	-29.8	-7.6	-32.7	/
N=C1/C(=C\c2coc3ccccc3c2=O)C(=O)N=C2SC(c3ccncc3)=NN12	1.9	21.2	53.5*	-62.6	34.6	22.0	5.8
CC(C)(C)C(=O)Oc1cc(N)n(S(=O)(=O)c2ccccc2)n1	-29.5	2.3	4.9	-12.5	5.1	26.3	/
COc1ccc(CNCc2ccc(C(F)(F)F)cc2)cc1OC	-2.7	-1.4	15.0	-10.0	-0.8	0.9	/
COc1cc(/C=C/C(=O)OCC(=O)c2ccc(OC(F)F)cc2)ccc1O	8.8	/	64.7*	-0.4	10.3	-9.0	54.4*
Cc1ccc(Nc2nc(Cl)nc(NC(C)(C)C)n2)cc1	-0.9	41.1	50.3*	-16.9	13.6	32.5	40.2*
